Assay results reported in publication PMC4336329 (PLoS ONE, 2015).
About 14,000 (4.5%) of roughly 310,000 compounds showed an effect of 50% or more. The effect is printed as a negative number. The entries come from a sample that favours strong results as a whole.

Target: human ether-à-go-go-related gene (hERG) potassium channel (human, UniProt Q12809)
Assay: primary screen, population patch clamp on CHO cells stably expressing hERG; higher = less effect of the substance
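Also: peak tail current of the secondary pulse compared with the same well before compound.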

human ether-à-go-go-related gene (hERG) potassium channel, sequence (Q12809 whole entry, looked up): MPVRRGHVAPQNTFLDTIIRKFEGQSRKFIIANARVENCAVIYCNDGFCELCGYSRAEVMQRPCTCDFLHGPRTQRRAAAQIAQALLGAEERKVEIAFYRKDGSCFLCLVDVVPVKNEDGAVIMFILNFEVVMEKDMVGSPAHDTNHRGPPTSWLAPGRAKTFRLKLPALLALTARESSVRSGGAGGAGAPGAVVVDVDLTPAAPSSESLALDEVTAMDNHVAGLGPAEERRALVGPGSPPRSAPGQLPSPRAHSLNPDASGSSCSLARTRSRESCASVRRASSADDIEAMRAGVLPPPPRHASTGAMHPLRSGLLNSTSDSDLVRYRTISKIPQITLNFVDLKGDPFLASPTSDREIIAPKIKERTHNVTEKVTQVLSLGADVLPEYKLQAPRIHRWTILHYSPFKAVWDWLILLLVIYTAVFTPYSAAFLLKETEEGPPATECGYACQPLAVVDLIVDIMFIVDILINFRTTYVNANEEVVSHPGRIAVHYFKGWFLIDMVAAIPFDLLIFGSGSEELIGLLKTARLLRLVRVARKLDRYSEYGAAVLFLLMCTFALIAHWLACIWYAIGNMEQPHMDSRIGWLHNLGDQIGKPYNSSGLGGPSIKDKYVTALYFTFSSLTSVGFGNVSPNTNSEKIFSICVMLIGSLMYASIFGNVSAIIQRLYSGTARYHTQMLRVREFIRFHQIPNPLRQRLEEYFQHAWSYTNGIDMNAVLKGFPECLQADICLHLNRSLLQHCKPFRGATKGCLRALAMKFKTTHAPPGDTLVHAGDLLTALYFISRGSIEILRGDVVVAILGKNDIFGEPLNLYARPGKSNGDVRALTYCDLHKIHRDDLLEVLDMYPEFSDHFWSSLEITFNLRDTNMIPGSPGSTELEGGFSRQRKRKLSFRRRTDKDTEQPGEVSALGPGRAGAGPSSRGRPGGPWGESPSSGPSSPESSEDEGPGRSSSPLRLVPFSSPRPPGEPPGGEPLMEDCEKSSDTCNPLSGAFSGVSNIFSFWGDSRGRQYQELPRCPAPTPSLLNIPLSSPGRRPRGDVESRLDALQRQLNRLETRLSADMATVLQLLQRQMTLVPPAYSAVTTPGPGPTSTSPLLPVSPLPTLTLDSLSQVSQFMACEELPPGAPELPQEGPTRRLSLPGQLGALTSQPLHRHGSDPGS

SMILES | hERG current change (%, negative = inhibition) at 10uM
CC[C@@H]1CC=C[C@H]2[C@H]1C(=O)N(Cc1ccccc1)[C@H]2c1ccc(OC)c(Cl)c1 | 10.6%
CCOc1ccc(-c2nc(C)c(C(C)=O)n2O)cc1 | -0.685%
CN1CCN(CC(O)COCc2ccc3c(c2)OCO3)CC1.Cl (stereo not drawn) | 6.52%
CCN(CC)CCN1C(=O)c2ccccc2NC1c1ccc(Br)cc1 (stereo not drawn) | -85.7%
CCCOc1ccc(N2C(=O)CC(N3CCN(c4ccc([N+](=O)[O-])cc4)CC3)C2=O)cc1 (stereo not drawn) | -73.8%
COCC(=O)Nc1nc2n(n1)C(c1ccccc1)CC(c1ccc(OC)cc1)N2 (stereo not drawn) | -3.73%
COc1ccccc1/C=C/CN1CCN(Cc2ccc(C)o2)C(CCO)C1 (stereo not drawn) | -12%
Cc1ccc(C)c(S(=O)(=O)N2CCCC2CNC(=O)C(=O)NCc2ccco2)c1 (stereo not drawn) | -54.2%
CC1(C)CC(=O)N(c2cccc(Cl)c2)C(=O)C1 | 10.4%
O=C(CN1CCN(c2ccccn2)CC1)Nc1ccc(F)cc1.O=C(O)C(=O)O | -47.2%
COc1ccc(C(=O)Nc2ccccc2C(=O)N2CCCCCC2)cc1OC | -10.5%
Cc1cc(N(CN2CCCC2=O)C(=O)c2ccc(OC(C)C)cc2)no1 | -2.94%
O=C(c1ccco1)N1CCN(Cc2nnc(-c3cccc(Cl)c3)o2)CC1 | -45.9%
COc1ccc(C(CNC(=O)c2cccc(N(C)C)c2)N2CCCC2)cc1 (stereo not drawn) | -28.3%
COc1ccc(O)c(C(=O)c2coc(=N)c(C(=O)Nc3ccc(SC(F)F)cc3)c2)c1 | -69.9%
CCn1cc(/C=N\NC(=O)Cc2ccc(Cl)cc2)cn1 | -12%
Cc1ccc(C)c(Cn2c3ccccc3c3cnn(CC(=O)NCCCN4CCCCC4)c(=O)c32)c1 | -71.9%
O=C(Cc1ccc([N+](=O)[O-])cc1)Nc1ccc2c(c1)OCO2 | -13.9%
Cc1ccc(C(=O)OCC(=O)N(C)C2CCS(=O)(=O)C2)cc1S(=O)(=O)N1CCCCC1 (stereo not drawn) | -16.5%
COc1ccc(C2CC(c3ccc(OC)cc3)n3nc(NC(=O)c4cccs4)nc3N2)cc1 (stereo not drawn) | -13.9%
O=C(N/C(=C\c1ccc(Cl)cc1)C(=O)N1CCOCC1)c1ccco1 | -31.4%
CN(C)C(/C=C/Nc1cccc([N+](=O)[O-])c1)=C(C#N)C#N | -11.1%
CC(CN1CCOCC1)OC(=O)c1ccccc1Cl.Cl (stereo not drawn) | 12%

SMILES | hERG current change (%, negative = inhibition) at 10uM
CSCC[C@H](NC(=O)NCc1cccs1)C(=O)O | -10.4%
CCc1ccc2nc(N(CCCN(C)C)C(=O)c3ccc(S(=O)(=O)N4CCc5ccccc5C4)cc3)sc2c1.Cl | -7.91%
O=C(Nc1ccccn1)c1ccc(Cl)c(S(=O)(=O)N2CCCCCC2)c1 | -32.7%
N#C/C(=C\c1ccco1)Sc1nc2ccccc2s1 | 0.525%
O=C1c2ccccc2C(=O)N1CCSc1ncn[nH]1 | 19.7%
C/C(=C\c1ccccc1)CN1CCN(Cc2ccc(C)o2)C(CCO)C1 (stereo not drawn) | -13.4%
CC1CCc2cc(F)cc3c(O)c(C(=O)NCC4CCCO4)c(=O)n1c23 (stereo not drawn) | -13.4%
CN(Cc1ccccc1)C(=O)CCC1CCN(S(=O)(=O)N(C)C)CC1 | -18.4%
Cc1nc2ccc([N+](=O)[O-])cc2c(=O)n1Cc1cccc(Br)c1 | -4.24%
O=C(O)CC12C[C@H]3C[C@@H](C1)CC(n1ncc(N4CCN(c5ccccc5)CC4)c(Cl)c1=O)(C3)C2 | 6.36%
C#CCNC(=O)C1=C[C@H](c2ccc(C(F)(F)F)cc2)C[C@H](OCCCCO)O1 | -6.12%
COc1ccc(C2C=C(c3ccccc3)Nc3ncnn32)cc1 (stereo not drawn) | -57.4%
CN1C[C@@H]2C(c3ccc(C(F)(F)F)cc3)C3(c4cccnc4)CC2(C3)[C@H]1c1ccccc1 (stereo partly drawn) | -60%
Cc1ccccc1C(=O)N=c1c(C#N)cc2c(=O)n3cccc(C)c3nc2n1Cc1ccco1 | -46.2%
O=C(Cn1cc(Cl)ccc1=O)c1ccc(Cl)cc1 | 11.7%
COc1ccc(CN2CCC(n3nccc3NC(=O)c3ccc4c(c3)OCO4)CC2)cc1C | -80.6%
CC1CCN(C(=O)c2ccc([N+](=O)[O-])o2)CC1 | 4.53%
COc1cc(OC)cc(C(=O)Nc2c(C)nn(-c3ccccc3)c2C)c1 | -3.27%
CCN1CCN(CCCNC(=O)CCC(=O)N2CC(C)Oc3ccc(C)cc32)CC1 (stereo not drawn) | -12.5%
Cn1nc(-c2ccc(C(=O)O)cc2)c2ccccc2c1=O | 11.6%
CN(CC(=O)NC1CCN(Cc2ccccc2)CC1)S(=O)(=O)c1ccc(Cl)cc1 | -40.2%
CC(=O)N1CCN(c2ccc(NC(=O)c3ccc4c(c3)OCCO4)cc2Cl)CC1 | -64.7%
